The results in this text go back to the supplement of paper PMC3545927.

This is one part of the list. The hit rate among all sequences tested is not known here.

This experiment concerns the target furin, P09958. As to the kind of experiment: furin cleavage Z-score vs untreated control; higher = more cleavage, active = 3.5 or more, inactive = 1 or less, 8 variable residues between constant flanks. An outline of the steps:
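Furin cleavage was scored on 8-mer peptides joined to a cDNA oligonucleotide and bound to magnetic beads at the N-terminus. Digestion with purified furin (1:10 enzyme:substrate, 0.01 ml, 50 mM HEPES pH 7.5, CaCl2, NaCl) lasted 7.5, 15 or 30 min. Freed DNA was tagged with adapters by PCR, sequenced and counted; the cleavage Z-score is the lowess-adjusted log count versus furin-free reactions, scaled by median absolute deviation.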

Chain of furin, P09958 (P09958 whole entry): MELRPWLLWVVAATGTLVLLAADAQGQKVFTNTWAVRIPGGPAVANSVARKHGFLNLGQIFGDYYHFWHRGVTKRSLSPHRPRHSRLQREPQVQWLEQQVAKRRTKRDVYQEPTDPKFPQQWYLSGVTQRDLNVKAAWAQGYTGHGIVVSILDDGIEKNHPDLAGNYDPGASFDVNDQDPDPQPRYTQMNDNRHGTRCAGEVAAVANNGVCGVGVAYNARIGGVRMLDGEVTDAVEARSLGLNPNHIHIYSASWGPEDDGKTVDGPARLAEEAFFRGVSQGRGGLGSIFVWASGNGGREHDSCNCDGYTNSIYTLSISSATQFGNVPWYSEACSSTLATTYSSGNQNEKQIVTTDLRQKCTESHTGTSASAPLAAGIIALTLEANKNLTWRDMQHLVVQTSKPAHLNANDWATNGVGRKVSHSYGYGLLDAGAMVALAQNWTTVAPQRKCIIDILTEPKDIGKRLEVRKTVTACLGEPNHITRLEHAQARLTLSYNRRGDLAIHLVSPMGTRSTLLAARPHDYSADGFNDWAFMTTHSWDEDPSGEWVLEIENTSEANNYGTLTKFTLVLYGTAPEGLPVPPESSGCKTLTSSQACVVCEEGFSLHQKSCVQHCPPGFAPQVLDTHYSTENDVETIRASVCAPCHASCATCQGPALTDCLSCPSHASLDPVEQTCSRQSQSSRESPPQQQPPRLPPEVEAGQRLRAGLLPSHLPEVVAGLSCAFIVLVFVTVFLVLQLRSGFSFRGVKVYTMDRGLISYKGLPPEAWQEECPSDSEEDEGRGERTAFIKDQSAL

Take CASTPCSADLAGNASASA [HC2551]: the “furin cleavage Z-score” value is, setting by setting: (7.5 min) 1.45; (15 min) 0.00667 (inactive); (30 min) 2.02.

Turning to CANYTFALWRAGNASASA [HC1199], the “furin cleavage Z-score” value (7.5 min) is -0.0905 (inactive), the “furin cleavage Z-score” value (15 min) is -0.132 (inactive) and the “furin cleavage Z-score” value (30 min) turned out to be 1.34.

As for CAAGVDAETHAGNASASA [HC350], the “furin cleavage Z-score” value reads like this: (7.5 min) -0.719 (inactive); (15 min) -1.77 (inactive); (30 min) -1.18 (inactive).

On to CAEVKTSTWVAGNASASA [HC2194], for which the “furin cleavage Z-score” value by setting is: (7.5 min) 0.637 (inactive); (15 min) -0.239 (inactive); (30 min) -1.95 (inactive).

For CAMKARPEKSAGNASASA [FS-1139], the “furin cleavage Z-score” value is 0.00638 (inactive) (7.5 min), -0.792 (inactive) (15 min) and -2.08 (inactive) (30 min).

For CADIPRYKRMAGNASASA [FS-1189], the “furin cleavage Z-score” value is, setting by setting: (7.5 min) 6.09 (active); (15 min) 5.32 (active); (30 min) 5.91 (active).

Regarding CATLSRKSRDAGNASASA [FS-1173], the “furin cleavage Z-score” value runs as follows: (7.5 min) 10.1 (active); (15 min) 11.3 (active); (30 min) 6.95 (active).

Take CAVKAAASKVAGNASASA [HC1406]: the “furin cleavage Z-score” value runs as follows: (7.5 min) -0.468 (inactive); (15 min) 1.05; (30 min) -0.785 (inactive).

On to CAKDSRLSRDAGNASASA [FS-1017], for which the “furin cleavage Z-score” value is, setting by setting: (7.5 min) -0.904 (inactive); (15 min) 0.551 (inactive); (30 min) 0.282 (inactive).

CATLSRKKRAAGNASASA [FS-567]: the “furin cleavage Z-score” value was 9.09 (active) (7.5 min), 8.88 (active) (15 min) and 6.75 (active) (30 min).

For the sequence CANNSREKKAAGNASASA [FS-1378], the “furin cleavage Z-score” value is -0.625 (inactive) (7.5 min), -0.493 (inactive) (15 min) and -0.698 (inactive) (30 min).

On to CAVKARIKRMAGNASASA [FS-310], for which the “furin cleavage Z-score” value by setting is: (7.5 min) 8.88 (active); (15 min) 10.6 (active); (30 min) 7.99 (active).

Regarding CAKLEVVTSTAGNASASA [HC2274], the “furin cleavage Z-score” value by setting is: (7.5 min) 0.95 (inactive); (15 min) 0.175 (inactive); (30 min) -1.42 (inactive).

In the case of CAGHITGHRMAGNASASA [HC316], the “furin cleavage Z-score” value (7.5 min) is 0.56 (inactive), the “furin cleavage Z-score” value (15 min) is -0.81 (inactive) and the “furin cleavage Z-score” value (30 min) was -0.0561 (inactive).

CATNRRKKRAAGNASASA [FS-1174]: the “furin cleavage Z-score” value runs as follows: (7.5 min) 8.44 (active); (15 min) 7.81 (active); (30 min) 8.15 (active).

CAVISRKKRMAGNASASA [FS-888]: the “furin cleavage Z-score” value was 8.47 (active) (7.5 min), 11.4 (active) (15 min) and 8.35 (active) (30 min).

For the sequence CAIISKKKRMAGNASASA [FS-908], the “furin cleavage Z-score” value reads like this: (7.5 min) 0.592 (inactive); (15 min) -0.299 (inactive); (30 min) 1.14.

For the sequence CATNRRPQDVAGNASASA [HC168], the “furin cleavage Z-score” value (7.5 min) was -1.65 (inactive), the “furin cleavage Z-score” value (15 min) was -1.52 (inactive) and the “furin cleavage Z-score” value (30 min) was 0.59 (inactive).

Take CAADLMGYIPAGNASASA [HC226]: the “furin cleavage Z-score” value runs as follows: (7.5 min) -1.64 (inactive); (15 min) -1.67 (inactive); (30 min) 0.444 (inactive).

Turning to CARQGRFDRSAGNASASA [FS-190], the “furin cleavage Z-score” value (7.5 min) was 4.75 (active), the “furin cleavage Z-score” value (15 min) was 6.18 (active) and the “furin cleavage Z-score” value (30 min) was 4.85 (active).

For the sequence CARQGRSHHLAGNASASA [FS-2167], the “furin cleavage Z-score” value reads like this: (7.5 min) 0.537 (inactive); (15 min) 1.01; (30 min) 2.02.

Take CALKKRGILSAGNASASA [FS-2409]: the “furin cleavage Z-score” value (7.5 min) is -1.13 (inactive), the “furin cleavage Z-score” value (15 min) was -2.56 (inactive) and the “furin cleavage Z-score” value (30 min) is 0.734 (inactive).

Consider CALKWRFDRSAGNASASA [FS-1640], for which the “furin cleavage Z-score” value reads like this: (7.5 min) 3.41; (15 min) 4.74 (active); (30 min) 4.58 (active).

On to CAWKDLLEDNAGNASASA [HC1432], for which the “furin cleavage Z-score” value reads like this: (7.5 min) 0.826 (inactive); (15 min) 1.39; (30 min) -0.792 (inactive).

With CAILSSLTVTAGNASASA [HC1134], the “furin cleavage Z-score” value was -0.227 (inactive) (7.5 min), -0.375 (inactive) (15 min) and -0.271 (inactive) (30 min).

With CAIGGAGNNTAGNASASA [HC446], the “furin cleavage Z-score” value runs as follows: (7.5 min) 0.332 (inactive); (15 min) -0.689 (inactive); (30 min) 0.317 (inactive).

Consider CAGSSSTSGIAGNASASA [HC1337], for which the “furin cleavage Z-score” value reads like this: (7.5 min) 0.384 (inactive); (15 min) 0.604 (inactive); (30 min) -0.961 (inactive).

With CAEVVTPTWVAGNASASA [HC160], the “furin cleavage Z-score” value (7.5 min) was 0.0725 (inactive), the “furin cleavage Z-score” value (15 min) was -1.35 (inactive) and the “furin cleavage Z-score” value (30 min) was -0.017 (inactive).

On to CARSRRRSRVAGNASASA [FS-3095], for which the “furin cleavage Z-score” value (7.5 min) is 1.94, the “furin cleavage Z-score” value (15 min) is 0.692 (inactive) and the “furin cleavage Z-score” value (30 min) was found to be 3.48.

In the case of CALASRGARVAGNASASA [FS-267], the “furin cleavage Z-score” value is, setting by setting: (7.5 min) -0.386 (inactive); (15 min) -0.302 (inactive); (30 min) 0.249 (inactive).

Regarding CAESDAAARVAGNASASA [HC1129], the “furin cleavage Z-score” value by setting is: (7.5 min) -0.953 (inactive); (15 min) -0.591 (inactive); (30 min) -1.03 (inactive).

Turning to CAASRRRARVAGNASASA [FS-1187], the “furin cleavage Z-score” value was 3.47 (7.5 min), 3.01 (15 min) and 4.72 (active) (30 min).

Regarding CASPPRRARVAGNASASA [FS-1571], the “furin cleavage Z-score” value is 0.556 (inactive) (7.5 min), 0.566 (inactive) (15 min) and 3.24 (30 min).

Turning to CAVAARRARVAGNASASA [FS-307], the “furin cleavage Z-score” value was 1.69 (7.5 min), 3.8 (active) (15 min) and 3.48 (30 min).

Consider CAGKFLADGGAGNASASA [HC809], for which the “furin cleavage Z-score” value is, setting by setting: (7.5 min) -1.28 (inactive); (15 min) -0.358 (inactive); (30 min) -0.637 (inactive).

In the case of CAYLVAYQATAGNASASA [HC953], the “furin cleavage Z-score” value (7.5 min) was -0.934 (inactive), the “furin cleavage Z-score” value (15 min) was -0.739 (inactive) and the “furin cleavage Z-score” value (30 min) is -1.07 (inactive).

With CALIVFPDLGAGNASASA [HC1450], the “furin cleavage Z-score” value (7.5 min) was -0.678 (inactive), the “furin cleavage Z-score” value (15 min) is -1.11 (inactive) and the “furin cleavage Z-score” value (30 min) is -0.0519 (inactive).

CARRRRHRSYAGNASASA [FS-2078]: the “furin cleavage Z-score” value by setting is: (7.5 min) 6.85 (active); (15 min) 11.1 (active); (30 min) 9.14 (active).

On to CARRRRASAPAGNASASA [FS-3062], for which the “furin cleavage Z-score” value was 7.44 (active) (7.5 min), 6.83 (active) (15 min) and 5.33 (active) (30 min).

As for CARRRRHSPPAGNASASA [FS-2453], the “furin cleavage Z-score” value is, setting by setting: (7.5 min) 5.59 (active); (15 min) 8.37 (active); (30 min) 6.78 (active).

For CARRRRPGGPAGNASASA [FS-2792], the “furin cleavage Z-score” value by setting is: (7.5 min) -0.8 (inactive); (15 min) -0.454 (inactive); (30 min) 0.146 (inactive).

For CARRRRHEGPAGNASASA [FS-2233], the “furin cleavage Z-score” value (7.5 min) was 3.52 (active), the “furin cleavage Z-score” value (15 min) was 4.96 (active) and the “furin cleavage Z-score” value (30 min) was 4.69 (active).

For the sequence CARCTTPCSGAGNASASA [HC1953], the “furin cleavage Z-score” value is, setting by setting: (7.5 min) -0.496 (inactive); (15 min) -1.94 (inactive); (30 min) -0.955 (inactive).
